Assay outcomes from PubChem BioAssay.
Only some compounds are listed: those with a hit (about 0.95% of all), similar ones and a draw of the others.
Fluorescein autfl: compound fluoresces in the fluorescein spectral region; Compound autofluorescence, 480/540 nm, fluorescein-equivalent; stronger effect = higher value; max fluorescein-equivalent concentration, M; actives 0.91% (n = 59,000); AID 593; in the data active = max fluorescein-equivalent concentration above about 10 nM; inconclusive = between about 1.1 nM and that limit
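Autofluorescence profiling; 100 mM Tris, pH 8.0; incubation 15 min at RT; ex/em 480/540 nm; result as fluorescein-equivalent concentration.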
Resorufin fluor: compounds fluorescent in resorufin spectral region; actives 0.04% (n = 59,000); max dye-equivalent concentration, M; Compound fluorescence, resorufin region 547/598 nm, buffer; stronger effect = higher value
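Intrinsic fluorescence profiled in the resorufin window (ex 547 nm, em 598 nm) after 15 min at room temperature in pH 8.0 Tris buffer (100 mM); responses normalized against a six-point resorufin standard series as dye-equivalent concentration.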
A488 autofl: A488 region autofluorescence | max dye equivalency, M | compound autofluorescence, A488 spectral region, dye equivalency; Compound Type: qHTS ECL - MLSMR | actives 0.1% (n = 59,000)
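Read-out: relative fluorescence at 480/540 nm, expressed as Alexa 488 dye-equivalent concentration from a six-point A488 standard included per plate. Conditions: 100 mM Tris, pH 8.0; 15 min incubation, room temperature.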
Rhodamine autofl: rhodamine region autofluorescence | Rhodamine-region fluorescence, 547/598 nm, Tris buffer; stronger effect = higher value | max dye-equivalent concentration, M | actives 0.05% (n = 59,000); in the data active = max dye-equivalent concentration above about 11 nM; inconclusive = between about 1.1 nM and that limit
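Compounds in 100 mM Tris buffer, pH 8.0, were incubated 15 min at room temperature, then read at 547 nm excitation and 598 nm emission. Fluorescence was normalized against a per-plate six-point rhodamine standard curve as dye-equivalent concentration.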
Texas Red fluor: compounds fluorescent in Texas Red spectral region. Compound fluorescence, Texas Red channel, 547/618 nm; stronger effect = higher value. max dye-equivalent concentration, M. actives 0.06% (n = 59,000). AID 587; in the data active = max dye-equivalent concentration above about 10 nM; inconclusive = between about 1.1 nM and that limit
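Dye-equivalent concentrations come from scaling compound signal (ex 547, em 618 nm) to six Texas Red standard concentrations run on every plate, after 15 min room-temperature incubation in pH 8.0 Tris (100 mM).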
A647 autofl: compound autofluorescence in A647 spectral region; Compound fluorescence, A647 channel (570/671 nm), Tris buffer; max dye-equivalent concentration, M; 59,000 tested, under 10 active; AID 592;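 also: values scaled relative to a standard on each plate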
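Each compound's intrinsic fluorescence at 570 nm excitation and 671 nm emission is measured across its concentration series in 100 mM Tris, pH 8.0, after 15 min at room temperature, and reported relative to an A647 curve.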
An asterisk follows results filed as active; ! = a repeat was not active. Unless noted, no rule for the calls is given here.

For CC(C)n1c(=NC(=O)c2ccco2)c(C#N)cc2c(=O)n3ccccc3cc21 the results were Fluorescein autfl 1.14e-08M*, Resorufin fluor inactive, A488 autofl inactive, Rhodamine autofl inactive, Texas Red fluor inconclusive and A647 autofl 1e-09.
Screening CCOC(=O)COn1c(=O)c(-c2cccs2)[n+]([O-])c2ccccc21 returned Fluorescein autfl 1.29e-08M*, Resorufin fluor inactive, A488 autofl inactive, Rhodamine autofl inactive, Texas Red fluor inactive and A647 autofl 2.85e-08.
Screening Cc1ccc2c(c1)c(C)c(C)n2CC(O)CN1CCOCC1 (stereo unspecified) returned Fluorescein autfl 1.4e-08M*, Resorufin fluor inconclusive, A488 autofl inactive, Rhodamine autofl 1.23e-08M*, Texas Red fluor 6.43e-08M* and A647 autofl 3.92e-08.
`CCCn1c(=NC(=O)c2ccco2)c(C(=O)OCC)cc2c(=O)n3ccccc3nc21` gave Fluorescein autfl inactive, Resorufin fluor inactive, A488 autofl inactive, Rhodamine autofl inactive, Texas Red fluor inactive and A647 autofl 1e-09.
For COc1nccc(Nc2ccccc2)c1C#N the results were Fluorescein autfl inconclusive, Resorufin fluor inactive, A488 autofl inactive, Rhodamine autofl inactive, Texas Red fluor inconclusive and A647 autofl 1.69e-08.
For Cc1nnc(SCc2ccccc2)n1N the results were Fluorescein autfl inactive, Resorufin fluor inactive, A488 autofl inactive, Rhodamine autofl inactive, Texas Red fluor inactive and A647 autofl 2.95e-08.
`Cn1ncc(N=Cc2c(O)ccc3ccccc23)c1C(=O)N1CCOCC1` gave Fluorescein autfl 1.67e-08M*, Resorufin fluor inactive, A488 autofl inactive, Rhodamine autofl inactive, Texas Red fluor inactive and A647 autofl 1e-09.
Screening CCCCn1c2nc3ccccc3nc2c2c(=O)n(CCC)cnc21 returned Fluorescein autfl inactive, Resorufin fluor inactive, A488 autofl inactive, Rhodamine autofl inactive, Texas Red fluor inconclusive and A647 autofl 6.5e-09.
O=C(Cn1ccccc1=O)c1cccs1 was read as Fluorescein autfl inactive, Resorufin fluor inactive, A488 autofl inactive, Rhodamine autofl inactive, Texas Red fluor inactive and A647 autofl 1e-09.
For O=C(O)c1cncc(C(=O)O)c1 the results were Fluorescein autfl inconclusive, Resorufin fluor inactive, A488 autofl inactive, Rhodamine autofl inactive, Texas Red fluor inactive and A647 autofl 3.5e-08.
`CC(C)OC(=O)CC(=O)c1sc2nc3c(cc2c1N)CN(C)CC3` gave Fluorescein autfl 1.89e-07M*, Resorufin fluor inactive, A488 autofl inconclusive, Rhodamine autofl inactive, Texas Red fluor inactive and A647 autofl 2.61e-08.
Screening COc1ccc(NC(=O)C2Cc3ccccc3CN2C(=O)c2ccccc2)cn1 (stereo unspecified) returned Fluorescein autfl 5.91e-08M*, Resorufin fluor inactive, A488 autofl inconclusive, Rhodamine autofl inactive, Texas Red fluor inactive and A647 autofl 1e-09.
Screening CC(=O)OCC(=O)NCc1ccc2c(c1)OCO2 returned Fluorescein autfl inconclusive, Resorufin fluor inactive, A488 autofl inactive, Rhodamine autofl inactive, Texas Red fluor inactive and A647 autofl 4.03e-08.
NCCNC(=S)S was read as Fluorescein autfl inactive, Resorufin fluor inactive, A488 autofl inactive, Rhodamine autofl inactive, Texas Red fluor inactive and A647 autofl 1e-09.
For COC(=O)C1=CO[C@@H](C)[C@H]2CN3CCc4c([nH]c5ccccc45)[C@@H]3C[C@H]12 the results were Fluorescein autfl 1.05e-08M*!, Resorufin fluor inactive, A488 autofl inactive, Rhodamine autofl inactive, Texas Red fluor inactive and A647 autofl 1.9e-09.
Screening N#[N+]c1ccc(Nc2ccccc2)cc1 returned Fluorescein autfl 1.28e-08M*, Resorufin fluor inactive, A488 autofl inactive, Rhodamine autofl inactive, Texas Red fluor inactive and A647 autofl 1e-09.
`O=C(O)c1cc(O)c2c(c1)C(=O)c1cccc(O)c1C2=O` gave Fluorescein autfl 8.63e-08M*, Resorufin fluor inactive, A488 autofl inconclusive, Rhodamine autofl inactive, Texas Red fluor inactive and A647 autofl 2.33e-08.
`Cc1cccc(-c2c3c(=O)n(C)c(=O)n(C)c3c3c(C)cc(C)nn23)c1` gave Fluorescein autfl inconclusive, Resorufin fluor inactive, A488 autofl inactive, Rhodamine autofl inactive, Texas Red fluor inactive and A647 autofl 3.24e-08.
Screening Cc1c(CN2CCCCC2)c(O)n(CCCO)c(=O)c1C#N returned Fluorescein autfl 1.63e-08M*, Resorufin fluor inactive, A488 autofl inactive, Rhodamine autofl inactive, Texas Red fluor inconclusive and A647 autofl 3.9e-09.
`O=C(NC1=NCCS1)C1Cc2ccccc2CN1C(=O)c1ccccc1` (stereo unspecified) gave Fluorescein autfl inactive, Resorufin fluor inactive, A488 autofl inactive, Rhodamine autofl inactive, Texas Red fluor inconclusive and A647 autofl 7e-09.
`O=C1c2ccccc2C(=O)c2c(NC3CCCCC3)ccc(Nc3ccc(S(=O)(=O)O)cc3)c21` gave Fluorescein autfl inconclusive, Resorufin fluor inconclusive, A488 autofl inactive, Rhodamine autofl 1.2e-08M*, Texas Red fluor 6.07e-08M* and A647 autofl 3.33e-08.
Screening COC(=O)C1=C(C)NC(C)=C(C(=O)OC(C)C)[C@H]1c1cccc2nonc12 returned Fluorescein autfl 1.16e-08M*, Resorufin fluor inactive, A488 autofl inactive, Rhodamine autofl inactive, Texas Red fluor inactive and A647 autofl 2.7e-09.
For COc1ncc2nc(-c3ccc(Cl)cc3)c(=O)n(CCC#N)c2n1 the results were Fluorescein autfl inactive, Resorufin fluor inactive, A488 autofl inactive, Rhodamine autofl inactive, Texas Red fluor inactive and A647 autofl 1.03e-08.
For N#CC1=C(N)OC2=C(CCC/C2=C/c2ccoc2)C1c1ccoc1 (stereo unspecified) the results were Fluorescein autfl 1.37e-08M*, Resorufin fluor inactive, A488 autofl inactive, Rhodamine autofl inactive, Texas Red fluor inconclusive and A647 autofl 5.2e-09.
Screening CCCCCCCCCCCCCCCCCC(=O)O[C@H](CC(=O)O)C[N+](C)(C)C returned Fluorescein autfl inconclusive, Resorufin fluor inactive, A488 autofl inactive, Rhodamine autofl inactive, Texas Red fluor inactive and A647 autofl 2.79e-08.
Screening CCCn1c(O)c(CN2CCCCC2)c(C)c(C#N)c1=O returned Fluorescein autfl 1.49e-08M*, Resorufin fluor inactive, A488 autofl inactive, Rhodamine autofl inactive, Texas Red fluor inconclusive and A647 autofl 1.4e-09.
